From PubChem BioAssay (NCATS)
Where “and” joins values, the source holds several entries; their conditions need not be identical. Equal entries are not always repeated. Inconclusive results are not listed. Calls of active or inactive are those of the source. Unless noted, the call rests on the fitted dose curve; in most records, active means well fitted curve in the direction sought with a large enough effect; inconclusive means small, poorly fitted or top-dose-only effect, or another doubt; inactive means no such curve, though single readings can be large; an effect the other way counts as inactive or inconclusive.

Tests used:
[1] = AP1 Signaling Pathway (AID 357; active means well fitted curve in either direction with a large enough effect, not every such curve was filed as active;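 further: ME-180 reporter cells stimulated with EGF at its EC50 level; on the % scale 0 is the no-effect control and ±100 the full control effect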); details: ME-180 AP-1-bla reporter, EGF-induced, beta-lactamase ratio, 5 h; at 7.69 µM (top of the series) unless noted
Procedure, shortened: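 Cells are seeded overnight, exposed to compound titrations and an EC50 level of EGF for 5 hours at 37 °C, then loaded with CCF4 dye for 2.5 hours. Beta-lactamase activity under the AP-1 element is read as a blue/green ratio.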

[2] = biological target: Cytochrome P450 1A2 (Homo sapiens) (UniProt P05177); assay: p450-cyp1a2 (AID 410; calls by dose curve; further: potency means the concentration at half of the fitted maximal effect;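 on activity change, negative = inhibition: -100% = full effect of reference inhibitor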); details: recombinant CYP1A2, luciferin-ME demethylation, luminescence; series mostly up to 57 µM
Procedure, shortened: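 O-Demethylation of luciferin 6' methyl ether by human CYP1A2 is monitored as luciferase luminescence. Substrate sits at Km (100uM); enzyme is 20nM. Values are scaled to 57 uM furafylline as maximal inhibition.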

[3] = NFAT Signaling Pathway (AID 444; active means well fitted curve in either direction with a large enough effect, not every such curve was filed as active;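 further: carbachol stimulus at about its EC50 of 1 µM final; on the % scale 0 is the no-effect control and ±100 the full control effect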); details: Jurkat NFAT-bla M1, carbachol, beta-lactamase ratio, 5 h; at 7.69 µM (top of the series) unless noted
Procedure, shortened: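 Read-out: CCF4 FRET ratio (460 nm/530 nm) after 1 h RT dye loading, used for %activity and AC50 from titration series. Cells: Jurkat NFAT-β-lactamase/M1 line, treated with compound plus 1 uM carbachol for 5 h, 37 °C.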

[4] = Stat Signaling Pathway (AID 446; active means well fitted curve in either direction with a large enough effect, not every such curve was filed as active;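 further: ME-180 cervical cancer cells given 40 pM IL-6 alongside compound; SIE-controlled beta-lactamase reporter measured as 460/530 nm FRET emission ratio; on the % scale 0 is the no-effect control and ±100 the full control effect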); details: ME-180 (cervical carcinoma) SIE beta-lactamase reporter, IL-6 stimulated, 5 h; at 7.69 µM (top of the series) unless noted
Procedure, shortened: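 Compound effects on IL-6-induced STAT reporter activity were measured in ME-180 cells. After overnight culture, cells were co-treated with 40 pM IL-6 for 5 hrs before beta-lactamase substrate loading at room temperature.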

[5] = biological target: Glucocorticoid receptor (Homo sapiens) (UniProt P04150); assay: GR-GFP Redistribution (AID 450;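 active means compounds whose dose series gives a full or clear partial fitted curve of increased nuclear translocation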; further: potency means the concentration at half of the fitted maximal effect); details: U2OS GR-GFP nuclear translocation, laser cytometry, 2 h
[6] = biological target: Glucocorticoid receptor (Homo sapiens) (UniProt P04150); assay: GR-EFC Redistribution (AID 451; calls by dose curve; further: potency means the concentration at half of the fitted maximal effect); details: CHO-K1 GR-EFC translocation, beta-gal luminescence, 2 h
Procedure, shortened: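 Translocation of GR-ED fusion to nuclear EA restores b-gal, read by luminescence after 1 h room-temperature detection. Engineered CHO-K1 biosensor cells, 1,000/well, exposed 2 h at 37 C to titrations up to 46 uM final.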

[7] = biological target: Mitogen-activated protein kinase 10 (Mus musculus) (UniProt Q61831); assay: JNK3 AlphaScreen Assay (AID 530; active means well fitted curve in either direction with a large enough effect, not every such curve was filed as active;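 further: kinase came from lysate of stimulated human HepG2 cells; signal reports phosphorylation of biotinylated GST-cJun 1-79 at Ser73 with 10 µM ATP; on the % scale 0 is the no-effect control and ±100 the full control effect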); details: JNK3 lysate, c-Jun phosphorylation; series mostly up to 57.1 µM
Procedure, shortened: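 qHTS titrations with 15 min compound pre-incubation before adding ATP (10 uM final). Read-out: AlphaScreen of Ser73-phosphorylated biotin-GST-cJun using HepG2 lysate JNK3 activated by IL-1β and TNFα.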

[8] = biological target: 3',5'-cyclic-AMP phosphodiesterase 4B (Homo sapiens) (UniProt Q07343); assay: qHTS Assay for Inhibitors of PDE-IV (AID 607; active means well fitted activation curve with a large enough effect in the main read-out, with a control signal flat, not every such curve was filed as active; further: % of control where 0% means no effect); details: HEK293 ACTOne CNG channel cells, membrane potential fluorescence; series mostly up to 22.9 µM
Procedure, shortened: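 ACTOne HEK293 cells carry a modified cAMP-gated CNG channel and express endogenous PDE4; plated 1000 cells/well, compounds up to 22.9 uM final. Membrane-potential dye fluorescence (ex 535/em 590) was read; parental cells received 10 uM forskolin + 100 uM RO 20-1724.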

[9] = qHTS Assay for Lipid Storage Modulators (AID 1519; calls by dose curve); details: Drosophila S3 cells, BODIPY lipid droplet/cell ratio, laser cytometry, cells loaded with oleic acid
Procedure, shortened: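 Cells seeded at 5,000 per well were treated with compounds over a concentration series and loaded with oleic acid (400 uM, as added). Lipid droplet fluorescence (488 nm excitation, 500-530 nm channel) was read by laser-scanning cytometry and normalized to 20 uM Triacsin C.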

[10] = biological target: Ubiquitin carboxyl-terminal hydrolase 1 (Homo sapiens) (UniProt O94782); assay: Inhibitors of USP1/UAF1: Pilot qHTS (AID 504865); details: purified USP1/UAF1, Ub-rhodamine cleavage fluorescence; series mostly up to 54.9 µM;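 further: rhodamine fluorescence freed from ubiquitin-rhodamine substrate followed over time; top concentration of the series differs between compounds; on the % scale 0 is the no-effect control and ±100 the full control effect; nearly all actives have a fitted effect of over 35% in size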
Procedure, shortened: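 Enzyme-free wells gave the negative control, while test wells held 1nM USP1/UAF1 preincubated with compound for 15 min at room temperature. Ub-Rho at 150nM final started the reaction, and fluorescence at 480/540 nm was recorded kinetically.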

[11] = biological target: Luciferin 4-monooxygenase (Photinus pyralis) (UniProt P08659); assay: Biochemical firefly luciferase enzyme assay for NPC (AID 624030);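 further: purified P. pyralis luciferase at 10 nM with luciferin and ATP substrate; 0% = DMSO and -100% = full luciferase inhibition by PTC124 control; nearly all actives have a fitted effect of over 70% in size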; details: purified P. pyralis luciferase, luminescence, 5 min; series mostly up to 58.6 µM
Procedure, shortened: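 Direct inhibition of firefly luciferase enzyme (10 nM final, 50 mM Tris Acetate) assessed by luminescence within 5 minutes. Percent activity scaled between DMSO and PTC124 positive control, with concentration-effect curves classified by fit quality and response.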

[12] = qHTS profiling for inhibitors of Plasmodium falciparum proliferation (AID 504749);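 further: 0% = DMSO vehicle and full inhibition = artemisinin control; nearly all actives have a fitted effect of over 60% in size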; details: P. falciparum in erythrocytes, SYBR Green DNA, 72 h
Procedure, shortened: (§1)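 SYBR Green fluorescence of parasite DNA, read after lysis and overnight dark incubation, measured growth over 72 h in erythrocyte culture at 0.3% parasitemia and 2.5% hematocrit. Data normalised to DMSO and 0.29 uM artemisinin, with plate-drift correction.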

CP238 = assay: as above; details: P. falciparum in erythrocytes, SYBR Green DNA, 72 h; series mostly up to 12.8 µM
Procedure, shortened: as §1

CP262 = assay: as above; details: P. falciparum in erythrocytes, SYBR Green DNA, 72 h; series mostly up to 12.8 µM
Procedure, shortened: as §1

CP325 = assay: as above; details: P. falciparum in erythrocytes, SYBR Green DNA, 72 h; series mostly up to 12.8 µM
Procedure, shortened: as §1

ECU = assay: as above; details: P. falciparum in erythrocytes, SYBR Green DNA, 72 h; series mostly up to 12.8 µM
Procedure, shortened: as §1

FAB9 = assay: as above; details: P. falciparum in erythrocytes, SYBR Green DNA, 72 h; series mostly up to 12.8 µM
Procedure, shortened: as §1

HB3 = assay: as above; details: P. falciparum in erythrocytes, SYBR Green DNA, 72 h; series mostly up to 12.8 µM
Procedure, shortened: as §1

JCK = assay: as above; details: P. falciparum in erythrocytes, SYBR Green DNA, 72 h; series mostly up to 12.8 µM
Procedure, shortened: as §1

[13] = biological target: Cytochrome P450 3A4 (Homo sapiens) (UniProt P08684); assay: qHTS Assay for Activators of Cytochrome P450 3A4 (AID 885); details: recombinant CYP3A4, Luciferin-PPXE luminescence, 60 min; series mostly up to 57.1 µM; further: nearly all actives have a fitted effect of over 65% in size; further: potency means the concentration at half of the fitted maximal effect
Procedure, shortened: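 CYP3A4 activity: Luciferin-PPXE O-dealkylation, 25uM substrate, 200mM KPO4, RT throughout. Read-out is luciferase luminescence; higher values reflect activation.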

[14] = measured here: cell count channel max response
[15] = measured here: lipid channel max response
[16] = at 12.8 µM (top of the series), parasite line A
[17] = at 12.8 µM (top of the series), parasite line B

Chain of Cytochrome P450 3A4 (Homo sapiens) (P08684 whole entry, looked up): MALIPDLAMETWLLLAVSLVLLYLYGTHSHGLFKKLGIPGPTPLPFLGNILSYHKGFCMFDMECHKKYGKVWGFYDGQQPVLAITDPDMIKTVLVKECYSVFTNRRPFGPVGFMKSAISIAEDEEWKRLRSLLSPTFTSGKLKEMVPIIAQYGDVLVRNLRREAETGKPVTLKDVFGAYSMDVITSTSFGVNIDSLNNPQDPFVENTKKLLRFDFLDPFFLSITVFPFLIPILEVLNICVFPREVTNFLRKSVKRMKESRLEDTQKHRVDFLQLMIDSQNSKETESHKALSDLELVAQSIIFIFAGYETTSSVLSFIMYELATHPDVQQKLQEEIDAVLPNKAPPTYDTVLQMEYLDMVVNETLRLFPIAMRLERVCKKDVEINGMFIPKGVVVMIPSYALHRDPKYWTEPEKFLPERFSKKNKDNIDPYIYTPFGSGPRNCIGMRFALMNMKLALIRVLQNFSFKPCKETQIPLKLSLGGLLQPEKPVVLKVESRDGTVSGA
Chain of Glucocorticoid receptor (Homo sapiens) (P04150 whole entry, looked up, the tested form may be a part): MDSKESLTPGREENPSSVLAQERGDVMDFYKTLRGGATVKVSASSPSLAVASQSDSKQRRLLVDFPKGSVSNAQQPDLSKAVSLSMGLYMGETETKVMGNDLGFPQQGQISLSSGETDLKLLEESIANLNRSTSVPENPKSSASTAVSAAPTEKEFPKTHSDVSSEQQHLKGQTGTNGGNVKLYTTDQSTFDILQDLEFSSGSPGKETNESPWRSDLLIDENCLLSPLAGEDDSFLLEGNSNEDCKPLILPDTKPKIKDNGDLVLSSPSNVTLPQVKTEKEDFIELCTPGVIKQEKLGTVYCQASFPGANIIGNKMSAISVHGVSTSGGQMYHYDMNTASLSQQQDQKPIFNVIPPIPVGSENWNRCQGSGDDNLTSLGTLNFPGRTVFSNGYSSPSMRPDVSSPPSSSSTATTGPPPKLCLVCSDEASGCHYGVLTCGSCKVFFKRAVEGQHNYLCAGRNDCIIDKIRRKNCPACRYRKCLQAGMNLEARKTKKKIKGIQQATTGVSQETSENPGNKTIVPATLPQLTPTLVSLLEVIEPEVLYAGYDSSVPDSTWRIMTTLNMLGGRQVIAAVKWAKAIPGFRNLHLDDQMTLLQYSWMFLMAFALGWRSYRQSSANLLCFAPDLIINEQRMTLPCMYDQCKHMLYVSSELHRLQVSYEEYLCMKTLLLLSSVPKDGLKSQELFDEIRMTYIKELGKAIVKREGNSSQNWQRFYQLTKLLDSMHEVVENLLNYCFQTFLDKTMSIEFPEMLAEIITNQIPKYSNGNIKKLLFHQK
Chain of Luciferin 4-monooxygenase (Photinus pyralis) (P08659 whole entry, looked up): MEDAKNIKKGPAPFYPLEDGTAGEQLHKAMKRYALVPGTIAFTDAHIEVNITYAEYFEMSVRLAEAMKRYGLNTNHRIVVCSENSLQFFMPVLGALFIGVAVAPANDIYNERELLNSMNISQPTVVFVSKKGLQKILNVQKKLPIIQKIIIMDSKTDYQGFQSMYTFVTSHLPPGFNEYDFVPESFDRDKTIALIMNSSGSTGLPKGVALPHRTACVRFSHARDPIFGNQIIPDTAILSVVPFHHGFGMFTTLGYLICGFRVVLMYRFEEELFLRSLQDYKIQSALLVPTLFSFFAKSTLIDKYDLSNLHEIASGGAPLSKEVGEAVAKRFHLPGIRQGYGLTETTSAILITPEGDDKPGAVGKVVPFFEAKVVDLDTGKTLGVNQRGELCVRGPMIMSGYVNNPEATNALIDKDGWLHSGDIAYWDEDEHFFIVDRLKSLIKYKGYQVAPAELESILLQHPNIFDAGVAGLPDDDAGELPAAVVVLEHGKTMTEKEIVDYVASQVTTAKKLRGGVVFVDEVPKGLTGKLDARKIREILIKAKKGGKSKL
Chain of 3',5'-cyclic-AMP phosphodiesterase 4B (Homo sapiens) (Q07343 whole entry, looked up): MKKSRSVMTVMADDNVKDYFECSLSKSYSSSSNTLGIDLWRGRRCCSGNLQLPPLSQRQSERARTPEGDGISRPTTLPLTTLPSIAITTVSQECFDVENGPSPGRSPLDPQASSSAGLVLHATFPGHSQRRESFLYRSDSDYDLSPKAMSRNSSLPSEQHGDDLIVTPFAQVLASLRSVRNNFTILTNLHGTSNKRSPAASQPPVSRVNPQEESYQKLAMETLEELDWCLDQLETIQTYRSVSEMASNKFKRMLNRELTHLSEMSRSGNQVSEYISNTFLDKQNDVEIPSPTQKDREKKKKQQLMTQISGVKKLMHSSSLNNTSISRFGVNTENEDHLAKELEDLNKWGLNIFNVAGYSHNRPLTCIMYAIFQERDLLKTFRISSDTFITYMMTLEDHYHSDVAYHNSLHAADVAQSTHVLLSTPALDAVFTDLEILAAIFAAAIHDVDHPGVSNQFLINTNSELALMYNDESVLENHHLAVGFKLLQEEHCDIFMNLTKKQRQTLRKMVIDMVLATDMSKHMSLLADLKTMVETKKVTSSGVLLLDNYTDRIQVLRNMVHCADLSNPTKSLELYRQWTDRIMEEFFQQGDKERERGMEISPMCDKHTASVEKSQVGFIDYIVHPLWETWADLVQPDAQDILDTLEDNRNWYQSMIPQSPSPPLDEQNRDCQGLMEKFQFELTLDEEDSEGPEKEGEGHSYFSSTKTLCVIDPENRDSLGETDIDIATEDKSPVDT
Chain of Cytochrome P450 1A2 (Homo sapiens) (P05177 whole entry, looked up): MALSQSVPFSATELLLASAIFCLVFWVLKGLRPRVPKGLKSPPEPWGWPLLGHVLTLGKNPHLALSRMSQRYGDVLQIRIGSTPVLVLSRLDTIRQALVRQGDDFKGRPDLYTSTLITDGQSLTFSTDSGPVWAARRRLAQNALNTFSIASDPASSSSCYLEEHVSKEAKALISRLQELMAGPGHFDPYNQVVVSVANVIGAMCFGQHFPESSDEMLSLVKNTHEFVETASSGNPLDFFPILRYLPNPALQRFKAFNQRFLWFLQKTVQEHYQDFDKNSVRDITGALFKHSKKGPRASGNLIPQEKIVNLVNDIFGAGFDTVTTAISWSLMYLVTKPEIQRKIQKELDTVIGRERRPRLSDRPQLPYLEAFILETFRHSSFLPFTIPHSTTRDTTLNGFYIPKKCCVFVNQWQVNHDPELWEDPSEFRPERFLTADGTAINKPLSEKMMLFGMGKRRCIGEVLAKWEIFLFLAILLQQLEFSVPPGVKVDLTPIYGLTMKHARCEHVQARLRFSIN
Chain of Ubiquitin carboxyl-terminal hydrolase 1 (Homo sapiens) (O94782 whole entry, looked up): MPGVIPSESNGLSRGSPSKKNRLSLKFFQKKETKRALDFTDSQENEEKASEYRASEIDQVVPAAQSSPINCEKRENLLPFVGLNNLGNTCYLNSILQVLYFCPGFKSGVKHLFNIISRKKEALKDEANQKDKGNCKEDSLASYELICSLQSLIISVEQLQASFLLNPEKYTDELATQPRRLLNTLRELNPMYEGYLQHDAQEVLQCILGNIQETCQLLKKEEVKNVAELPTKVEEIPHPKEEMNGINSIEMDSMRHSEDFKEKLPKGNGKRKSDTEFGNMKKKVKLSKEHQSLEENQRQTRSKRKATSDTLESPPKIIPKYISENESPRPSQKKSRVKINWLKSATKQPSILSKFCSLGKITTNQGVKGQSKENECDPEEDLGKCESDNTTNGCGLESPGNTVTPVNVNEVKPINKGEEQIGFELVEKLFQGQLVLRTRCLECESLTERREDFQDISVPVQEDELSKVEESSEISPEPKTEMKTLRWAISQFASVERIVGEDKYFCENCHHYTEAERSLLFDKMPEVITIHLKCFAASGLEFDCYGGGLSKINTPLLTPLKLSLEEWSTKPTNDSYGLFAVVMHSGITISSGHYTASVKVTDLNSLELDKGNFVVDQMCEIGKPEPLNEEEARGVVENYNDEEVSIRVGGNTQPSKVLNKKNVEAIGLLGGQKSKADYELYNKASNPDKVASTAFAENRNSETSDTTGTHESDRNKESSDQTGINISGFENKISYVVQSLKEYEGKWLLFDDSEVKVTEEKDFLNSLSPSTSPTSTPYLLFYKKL

C[N+]1(C)CCC[C@@H](OC(=O)C(O)(c2ccccc2)c2ccccc2)C1
activity change, negative = inhibition [1]: 3.62% [at 17.2 µM] (inactive)
Potency [2]: inactive
activity change, negative = inhibition [3]: -62.4% [at 17.2 µM] (active)
activity, negative = inhibition [4]: 11.2% [at 17.2 µM] (inactive)
Potency [5]: > 20.6 µM (inactive)
Potency [6]: > 20.6 µM (inactive)
Potency [7]: inactive
Potency [8]: inactive
activity change, negative = inhibition ([9]; at 25.7 µM (top of the series)): -3.46% (inactive)
max response [9, 14]: -12.3%
max response [9, 15]: -16.2%
Potency [10]: inactive
outcome [11]: inactive
activity, negative = inhibition [12, 16]: 9.41% (inactive)
activity, negative = inhibition [12, 17]: 6.69% (inactive)
Potency (CP238): inactive
Potency (CP262): inactive
Potency (CP325): inactive
Potency (ECU): inactive
Potency (FAB9): inactive
Potency (HB3): inactive
Potency (JCK): inactive

C/C=C\C(=O)N(CC)c1ccccc1C
activity change, negative = inhibition [1]: -1.59% [at 17.2 µM] (inactive)
Potency [2]: inactive
activity change, negative = inhibition [3]: -0.257% [at 17.2 µM] (inactive)
activity, negative = inhibition [4]: 4.14% [at 17.2 µM] (inactive)
Potency [5]: > 20.6 µM (inactive)
Potency [6]: > 20.6 µM (inactive)
Potency [7]: inactive
Potency [8]: inactive
Potency [13]: 7.94 µM (active)
activity change, negative = inhibition ([9]; at 25.7 µM (top of the series)): -4.01% (inactive)
max response [9, 14]: -15.1%
max response [9, 15]: -17.7%
outcome [11]: inactive
activity, negative = inhibition [12, 16]: 6.96% (inactive)
activity, negative = inhibition [12, 17]: 1.34% (inactive)
Potency (CP238): inactive
Potency (CP262): inactive
Potency (CP325): inactive
Potency (ECU): inactive
Potency (FAB9): inactive
Potency (HB3): inactive
Potency (JCK): inactive

COC(=O)C1OC(=O)C2OC23[C@]2(C)C(O)CC4C(C)(C)C(OC(C)=O)CC(OC(C)=O)[C@@]4(C)C2CC[C@@]13C (some centres not stated)
Potency [13]: inactive
activity change, negative = inhibition ([9]; at 57.5 µM (top of the series)): -1.67% (inactive) and 3.12% (inactive)
max response [9, 14]: 17.5% and 7.5%
max response [9, 15]: 17.7% and 13.2%
Potency [10]: inactive

O=c1c(O)c(-c2ccc(O)cc2)oc2ccccc12
Potency [13]: inactive
activity change, negative = inhibition ([9]; at 57.5 µM (top of the series)): 8.84% (inactive)
max response [9, 14]: -12.3%
max response [9, 15]: -1%

Nc1ccn(C2OC(CO)C(O)C2O)c(=O)n1 (configuration not stated)
activity change, negative = inhibition ([9]; at 57.5 µM (top of the series)): 2.01% (inactive) and 0.795% (inactive)
max response [9, 14]: -9.2% and 5.05%
max response [9, 15]: -5.62% and 10.3%

CC(=O)Oc1cc(OC(C)=O)c2c(c1)OC(c1ccc(OC(C)=O)c(OC(C)=O)c1)C(OC(C)=O)C2 (configuration not stated)
Potency [13]: inactive
activity change, negative = inhibition ([9]; at 57.5 µM (top of the series)): 6.42% (inactive) and -10.2% (inactive)
max response [9, 14]: 0.329% and -6.77%
max response [9, 15]: 6.69% and -15%
Potency [10]: inactive

c1ccc(C(c2ccccc2)N2CC3(CCNCC3)C2)cc1
activity change, negative = inhibition [1]: 14% (inactive)
Potency [2]: 15.8 µM (active)
Potency [6]: > 46 µM (inactive)
Potency [8]: inactive
activity change, negative = inhibition ([9]; at 57.5 µM (top of the series)): 0.527% (inactive)
max response [9, 14]: -0.423%
max response [9, 15]: 0.5%

CC1(C)Oc2ccc(C#N)cc2[C@H](N2CCCC2=O)[C@H]1O
Potency [2]: 10 µM (active)
Potency [5]: > 46 µM (inactive)
Potency [6]: > 46 µM (inactive)
Potency [7]: inactive
Potency [8]: inactive
activity change, negative = inhibition ([9]; at 57.5 µM (top of the series)): 0.0468% (inactive) and 5.32% (inactive)
max response [9, 14]: 5.79% and -0.997%
max response [9, 15]: 6.51% and -0.942%
Potency [10]: inactive
outcome [11]: inactive
activity, negative = inhibition ([12]; at 28.7 µM (top of the series), parasite line A): 10.2% (inactive)
activity, negative = inhibition ([12]; at 28.7 µM (top of the series), parasite line B): 9.46% (inactive)
Potency (CP238): inactive
Potency (CP262): inactive
Potency (CP325): inactive
Potency (ECU): inactive
Potency (FAB9): inactive
Potency (HB3): inactive
Potency (JCK): inactive
